In PubChem BioAssay AID588728 (Vanderbilt Specialized Chemistry Center, 2011):
The source made the active and inactive calls.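 The calls were made as follows: active = compound at 10 µM that moves glutamate potency by over twofold either way, or clearly lowers or raises peak response; inactive = the rest.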

Biological target: Metabotropic glutamate receptor 3 (Rattus norvegicus) (UniProt P31422)
Test: mGluR5 PAM selectivity profiling against rat mGluR3, glutamate response modulation, fold shift by Tl+ flux in HEK/GIRK cells (AID 588728)
Details: HEK/GIRK rat mGluR3, thallium flux, glutamate CRC fold shift, at 10 µM; Emax: measured here: glutamate max response with compound

Sequence of Metabotropic glutamate receptor 3 (Rattus norvegicus) (P31422 whole entry, looked up): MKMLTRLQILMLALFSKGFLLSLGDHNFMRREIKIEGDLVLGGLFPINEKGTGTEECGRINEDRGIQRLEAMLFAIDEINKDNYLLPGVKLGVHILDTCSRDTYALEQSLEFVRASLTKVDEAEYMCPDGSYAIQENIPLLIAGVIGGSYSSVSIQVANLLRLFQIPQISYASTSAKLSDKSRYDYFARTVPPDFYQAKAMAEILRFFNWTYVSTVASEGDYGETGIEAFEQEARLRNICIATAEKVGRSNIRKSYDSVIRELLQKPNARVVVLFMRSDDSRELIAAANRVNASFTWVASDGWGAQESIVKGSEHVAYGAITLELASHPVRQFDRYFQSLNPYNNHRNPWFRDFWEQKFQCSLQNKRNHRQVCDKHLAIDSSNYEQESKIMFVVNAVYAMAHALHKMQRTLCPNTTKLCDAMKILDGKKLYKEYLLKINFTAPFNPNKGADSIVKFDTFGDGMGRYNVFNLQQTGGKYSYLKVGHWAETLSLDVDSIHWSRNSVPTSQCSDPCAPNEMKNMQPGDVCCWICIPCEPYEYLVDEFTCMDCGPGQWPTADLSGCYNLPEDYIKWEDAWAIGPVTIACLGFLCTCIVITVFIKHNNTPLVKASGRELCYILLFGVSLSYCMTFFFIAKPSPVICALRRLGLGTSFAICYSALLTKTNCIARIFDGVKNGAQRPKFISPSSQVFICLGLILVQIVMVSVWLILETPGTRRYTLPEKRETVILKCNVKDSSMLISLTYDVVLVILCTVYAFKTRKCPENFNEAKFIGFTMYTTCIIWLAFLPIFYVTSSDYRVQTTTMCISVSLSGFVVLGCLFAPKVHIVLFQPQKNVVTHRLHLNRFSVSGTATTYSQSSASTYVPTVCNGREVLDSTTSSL

## CC1(NC(=O)c2ccc(C#Cc3cccc(F)c3)cn2)COC1
  Emax: 84%
  fold shift: 0.85 (inactive)

## C[C@@H](NC(=O)c1ccc(C#Cc2cccc(F)c2)cn1)C(C)(C)O
  Emax: 89%
  fold shift: 0.95 (inactive)
